The structures appear in SMILES notation. About 5,100 (32%) of roughly 16,000 compounds were called active. Another 25% or so got no clear call; they are omitted. Calls follow the shape of the dose curve; as a rule, active = well fitted curve in the direction sought with a large enough effect; inconclusive = small, poorly fitted or top-dose-only effect, or effect the other way; inactive = no such curve, though single readings can be large or run the other way. Some of the results follow.
% is scaled to controls: 0 for no effect and ±100 for the full control effect.

The target of this test is Cytochrome P450 3A4 (Homo sapiens) (UniProt P08684). The test can be described thus: Cytochrome panel assay with activity outcomes. The following applies: recombinant CYP, pro-luciferin dealkylation, luminescence, p450-cyp3a4; series mostly up to 57.1 µM.
Sequence of Cytochrome P450 3A4 (Homo sapiens) (P08684 whole entry, looked up): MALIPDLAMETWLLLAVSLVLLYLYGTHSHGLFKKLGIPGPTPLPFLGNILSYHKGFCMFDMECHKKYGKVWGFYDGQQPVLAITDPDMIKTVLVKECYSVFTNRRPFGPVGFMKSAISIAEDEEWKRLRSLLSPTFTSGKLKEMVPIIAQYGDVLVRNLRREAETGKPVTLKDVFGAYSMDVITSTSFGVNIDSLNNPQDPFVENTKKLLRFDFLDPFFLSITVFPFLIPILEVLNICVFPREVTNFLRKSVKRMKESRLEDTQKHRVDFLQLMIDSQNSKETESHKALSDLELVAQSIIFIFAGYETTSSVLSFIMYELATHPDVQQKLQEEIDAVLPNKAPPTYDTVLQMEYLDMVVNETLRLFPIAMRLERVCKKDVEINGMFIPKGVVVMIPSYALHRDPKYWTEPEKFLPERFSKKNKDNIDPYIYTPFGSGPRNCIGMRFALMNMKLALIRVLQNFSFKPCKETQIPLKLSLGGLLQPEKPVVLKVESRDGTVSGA
Broadly, the AC50 is the midpoint of the concentration-response curve, whichever way the signal moves. Turning to `Oc1cc2c(cc1O)CN(C(=S)NCCc1ccc(Cl)cc1)CCC2`, the concentration at half-maximal activity (AC50) was 3.16 µM (active).
Still for that read-out and setting: the figure for `COc1cccc(-c2cc(C(=O)N/N=C/c3ccc(OC)c(COC(C)=O)c3)c3ccccc3n2)c1` is 1.78 µM (active).
Same read-out and setting: with `O=C(Nc1cccc2ccccc12)c1ccccc1` the figure was 3.16 µM (active).
Regarding `C[C@@]1(CCOCc2ccccc2)NC(=O)NC1=O`, the activity, negative = inhibition was -5.69% [at 11.4 µM] (inactive).
On to `CC(=NCC(=O)O)c1ccccc1`, for which the activity, negative = inhibition was -4.83% [at 11.4 µM] (inactive).
The same measure, in the same setting: the figure for `O=C1CN=C(Nc2ccccc2)N1Cc1cccs1` is -6.15% [at 2.29 µM] (inactive).
For the compound `O=S(=O)(c1ccccc1)N1CCC[C@@]2(CCN(Cc3nccs3)C2)C1`, the concentration at half-maximal activity (AC50) was 3.16 µM (active).
In the case of `Cc1ccccc1C(C(=O)NC1CCCC1)N(C(=O)Cc1cccs1)c1ccc2c(c1)OCCO2` (stereo not given), the half-maximal activity concentration (AC50) was 1 µM (active).
In the case of `CCCCCCCCCCCC1=C(O)C(=O)C=C(O)C1=O`, the AC50 entry is “inactive”.
Same read-out and setting: the entry for `O=C(/C=C/c1ccc(Cl)cc1)NCCN1CCOCC1` is “inactive”; for `O=C(NCCCn1ccnc1)c1ccc(Br)c(S(=O)(=O)N2CCOCC2)c1` it is 2 µM (active).
For `CNc1cc(-c2ccccc2C)ncn1`, the AC50 entry was “inactive”.
`CC(C)Oc1ccc(CNC(=O)CC(c2ccccc2)c2cc(Cl)ccc2O)cc1` (stereo not given): the concentration at half-maximal activity (AC50) was 10 µM (active).
Still for that read-out and setting: with `COc1cc(COc2cc(N)c(Cl)cc2C(=O)CCC2CCN(CCNS(C)(=O)=O)CC2)cc(OC)c1` the figure was 2 µM (active); with `COc1cc(C(=O)NC(=S)Nc2ccc3oc(=O)ccc3c2)cc(OC)c1OC`, 4.47 µM (active).
With `Cc1nc2nc(SCC(=O)NCc3ccco3)nn2c(C)c1Cc1c(F)cccc1Cl`, the AC50 was 10 µM (active).
In the case of `C[C@@]1(O)CCOC(=O)C1`, the activity, negative = inhibition is -3.83% [at 25.6 µM] (inactive).
As for `Fc1ccc(SCCc2ccncc2)cc1`, the AC50 was 3.55 µM (active).
Take `CN(C)/N=N\c1nc[nH]c1C(N)=O`: the activity, negative = inhibition was -4.61% [at 25.6 µM] (inactive).
Turning to `CCOc1cc(CNCCc2ccc(S(N)(=O)=O)cc2)cc(Cl)c1OCc1ccccc1`, the concentration at half-maximal activity (AC50) was 0.447 µM (active).
Still for that read-out and setting: with `CNC(=S)N1CCN(c2ccccc2OC)CC1` the figure was 10 µM (active).
Take `CC1(C)OC(C(N)=O)C(C(N)=O)O1` (stereo not given): the AC50 result was “inactive”.
Same read-out and setting: the figure for `C=CCNC(=O)c1ccc(Cn2c(=S)[nH]c3cc4c(cc3c2=O)OCO4)cc1` is 7.94 µM (active).
On the same count and under the same terms, with `CCOC(=O)c1cc(-c2ccc(Cl)cc2)nc2c1c(C)nn2CCC#N` the figure was 25.1 µM (active).
On the same count and under the same terms, with `Cc1ccc(CS(=O)(=O)CCC(=O)N2CCOCC2)cc1` the entry was “inactive”; with `CC(=O)N[C@H](c1ccccc1)[C@@]1(C)C[C@@H]1[C@@H](C)C(=O)Nc1ccc2ccccc2c1`, 7.94 µM (active); with `CCn1cc(C(=O)O)c(=O)c2cc(F)c(N3CCN[C@@H](C)C3)c(F)c21`, “inactive”.
On to `Cc1cc(Cl)ccc1OCC(=O)Nc1nc(N)nc(N)n1`, for which the activity, negative = inhibition was -4.83% [at 11.4 µM] (inactive).
With `CC(C)c1cc(C(F)(F)F)nc(NNc2nc(C(C)C)cc(C(F)(F)F)n2)n1`, the AC50 is 3.16 µM (active).
In the case of `O=C1C(Cc2ccccc2)SC(=Nc2ccccc2)N1c1ccccc1` (stereo not given), the half-maximal activity concentration (AC50) was 3.98 µM (active).
For the compound `CC(=NC1CCCCC1)c1ccccc1O`, the activity, negative = inhibition was -3.59% [at 11.4 µM] (inactive).
Consider `N#Cc1cc2nc(O)c(O)nc2cc1[N+](=O)[O-]`, for which the AC50 entry is “inactive”.
Consider `CC(=O)Nc1ccc(-c2cc(-c3ccc(NC(C)=O)cc3)nc(-c3ccccc3)n2)cc1`, for which the activity, negative = inhibition is -4.31% [at 2.29 µM] (inactive).
In the case of `COc1ccc(C(=O)N2CCC3(CCCN(C(=O)Nc4cccc(C#N)c4)C3)CC2)cc1`, the AC50 is 6.31 µM (active).
Still for that read-out and setting: with `CCC(Sc1nc(C)cc(=O)[nH]1)C(=O)Nc1nc2c(s1)CCCC2` (stereo not given) the figure was 14.1 µM (active); with `Nc1cc(-c2nn[nH]n2)ccc1F`, “inactive”; with `CC(=O)c1cc2ccccc2oc1=O`, “inactive”.
Still for that read-out and setting: with `COC(=O)C1(C)C=C2C(=C(c3ccccc3)C(=O)C2C)CN1` (stereo not given) the figure was 10 µM (active); with `O=C1C=C(NCCN2CCOCC2)CC(c2ccccc2)C1` (stereo not given), “inactive”.
Regarding `COCc1c(C(=O)OCC(=O)N2c3ccccc3NC(=O)C2(C)C)oc2ccccc12`, the AC50 result was “inactive”.
As to `Nc1ccc(-c2ccc(Nc3cc(S(=O)(=O)O)c(N)c4c3C(=O)c3ccccc3C4=O)cc2)c(S(=O)(=O)O)c1`, the activity, negative = inhibition was -1.65% [at 11.4 µM] (inactive).
On the same count and under the same terms, with `COc1cc(C=O)ccc1OCCOCCOc1ccccc1Cl` the figure was -2.53% [at 2.29 µM] (inactive).
In the case of `COc1ccc(C(=O)C(OC(=O)CNC(=O)c2ccco2)c2ccccc2)cc1` (stereo not given), the AC50 is 14.1 µM (active).
On to `CN(CCC(=O)O)S(=O)(=O)c1ccccc1`, for which the activity, negative = inhibition is -26.6% [at 11.4 µM] (inactive).
Take `O=c1c2cnn(-c3ccccc3)c2nnn1/N=C/c1cccnc1`: the AC50 result was “inactive”.
The same measure, in the same setting: the figure for `O=C(NNS(=O)(=O)c1cc(Cl)cc(Cl)c1)c1sccc1-n1cccc1` is 7.94 µM (active); for `CCN(CC)CCOC(=O)C1(c2ccc([N+](=O)[O-])cc2)CCCC1` it is “inactive”.
For `O=C(NN=C1c2ccccc2-c2ccccc21)c1ccccn1`, the AC50 was 14.1 µM (active).
Same read-out and setting: with `COC(=O)CCC(=O)Nc1cccc2ccccc12` the entry was “inactive”.
As to `CC(=O)Nc1cccc(C(=O)OCc2ccc(C(=O)Oc3ccc(Cl)cc3)cc2)c1`, the AC50 entry is “inactive”.
For `Cc1nc(SCC(=O)Nc2c(C)nn(C)c2C)c2cnn(-c3ccccc3)c2n1`, the activity, negative = inhibition is -11.2% [at 2.29 µM] (inactive).
The same measure, in the same setting: with `CN(C)CN1CSC(=S)N(CN(C)C)C1` the figure was -11.6% [at 11.4 µM] (inactive).
Take `Cc1ccc(S(=O)(=O)c2cc(N3CCOCC3)nc(-c3ccccc3)n2)cc1`: the activity, negative = inhibition was -13.7% [at 2.29 µM] (inactive).
Regarding `CCOc1cc(NC(=S)Nc2cccc(C)c2)c(OCC)cc1NC(=O)CC(C)C`, the concentration at half-maximal activity (AC50) is 11.2 µM (active).
On the same count and under the same terms, with `O=C1c2ccccc2C(=O)N1CC1CCCO1` (stereo not given) the entry was “inactive”; with `COc1cc(C(=O)NCCC(C)C)c([N+](=O)[O-])cc1OC`, 15.8 µM (active).
As for `CC(C)C(=O)NCCc1nc2ccccc2n1CCCOc1ccc(Cl)cc1`, the half-maximal activity concentration (AC50) is 11.2 µM (active).
`O=C(c1csnn1)N1CCC2(CC1)CCN(c1ccccc1)CC2`: the AC50 result was “inactive”.
Consider `O=C(CSc1nnc(CNc2ccc(F)cc2)o1)OC1CCCCC1`, for which the concentration at half-maximal activity (AC50) is 28.2 µM (active).
Still for that read-out and setting: with `O=C(Nc1cccc(F)c1)N1CCCC2(CCN(C(=O)c3ccncc3)CC2)C1` the figure was 6.31 µM (active); with `CCc1ccc(NC(=S)N2CCN(c3cccc(C(F)(F)F)c3)CC2)cc1`, “inactive”.
For the compound `Cc1ccc(NC(=O)C(C)N2C(=O)C3C4CC(C(Br)C4Br)C3C2=O)cc1` (stereo not given), the AC50 is 5.62 µM (active).
For `Nc1nc(-c2cc(-c3cccc4ccccc34)nc(N)n2)cc(-c2cccc3ccccc23)n1`, the activity, negative = inhibition was 6.26% [at 11.4 µM] (inactive).
Consider `Cc1cc(C)c(S(=O)(=O)Nc2cccc(C(F)(F)F)c2)c(C)c1`, for which the AC50 is 12.6 µM (active).
Still for that read-out and setting: the entry for `C=C(CC)C(=O)c1ccc(OCC(=O)O)c(Cl)c1Cl` is “inactive”; for `COc1ccccc1CNc1ncnc2ccc(-c3cccc(NS(C)(=O)=O)c3)cc12` it is 3.16 µM (active).
Regarding `COc1cc(OC)c(C2N(c3cc(C)on3)C(=O)C3CCCN32)cc1OC` (stereo not given), the AC50 entry was “inactive”.
The same measure, in the same setting: the figure for `COc1ccc2[nH]cc(CCNc3cc(-c4ccccc4C)ncn3)c2c1` is 5.01 µM (active); for `Cn1cccc1C(=O)N1CCC2(CC1)CCN(c1ccncc1)CC2` it is “inactive”.
`Cc1ccc(/C=N/NC(=O)CSc2nc3ccccc3n2C)s1`: the activity, negative = inhibition is -26.5% [at 2.29 µM] (inactive).
Regarding `CCCCn1cnc2c(c(CC#N)nn2-c2ccccc2)c1=N`, the activity, negative = inhibition is -13.4% [at 11.4 µM] (inactive).
With `C#CCOCCCC(=O)O`, the activity, negative = inhibition is 0.116% [at 11.4 µM] (inactive).
`O=P(O)(COc1ccccc1)COc1ccccc1`: the AC50 entry was “inactive”.
The same measure, in the same setting: with `NNC(=O)CNC(c1ccccc1)c1cc(Br)ccc1NC(=O)c1ccccc1Br` (stereo not given) the figure was 0.794 µM (active).
For the compound `NS(=O)(=O)c1ccc(N=Nc2ccc(O)c(C(=O)O)c2)cc1`, the activity, negative = inhibition is -11.8% [at 11.4 µM] (inactive).
In the case of `COc1ccc(OC)c(NC(=O)[C@H]2CC=CC[C@H]2C(=O)O)c1`, the AC50 result is “inactive”.
On the same count and under the same terms, the entry for `Cc1cc(C)n2nc(SCC(=O)N/N=C/c3ccccc3F)nc2n1` is “inactive”.
Regarding `COC(=O)c1ccc(NC(=O)c2ccccc2)o1`, the activity, negative = inhibition is -12.8% [at 2.29 µM] (inactive).
On to `COc1ccc(C(=O)N2CCC[C@@]3(CCN(Cc4ccc(C#N)cc4)C3)C2)cc1`, for which the AC50 is 10 µM (active).
The same measure, in the same setting: with `CC(=O)NC1=NC(=O)CS1` the entry was “inactive”.
Still for that read-out and setting: the entry for `CC(C)CCN1CC(C(=O)N2CCN(c3ccc(F)cc3)CC2)CC1=O` (stereo not given) is “inactive”.
As for `NCCCCN`, the AC50 entry is “inactive”.
For `Cc1cccc(NC2=NC(=S)N(c3ccc(C(=O)O)cc3)C23CCCCC3)c1`, the activity, negative = inhibition is 10.4% [at 2.29 µM] (inactive).
For `Cn1nnnc1SCc1ccc(C(=O)Nc2ccc(Br)cc2)cc1`, the AC50 entry is “inactive”.
On to `COC(=O)C/C=C\[C@@H](C)[C@@H](/C=N\OC[C@@H](O)COCc1ccco1)NS(=O)(=O)c1ccc(C)cc1`, for which the AC50 was 3.16 µM (active).
Consider `CCCCCCCCOC1OC(CO)C(O)C(O)C1NC(C)=O` (stereo not given), for which the AC50 entry is “inactive”.
Same read-out and setting: with `NC(N)=Nc1ccc(Cl)cc1` the entry was “inactive”; with `O=C(Nc1cnn(Cc2ccc(Cl)cc2Cl)c1)c1cc(-c2cccs2)on1`, 10 µM (active).
Same read-out and setting: the figure for `COc1ccc(O[C@H]2C=C[C@@H](c3ccccc3)O[C@H]2COC(=O)CC/C(C)=N\OC[C@@H](O)[C@H]2O[C@H]3OC(C)(C)O[C@H]3[C@@H]2O)cc1` is 3.98 µM (active); for `COc1ccccc1CNc1ncncc1-c1ccc(C(=O)N(C)C)cc1` it is 2.51 µM (active).
The same measure, in the same setting: with `O=C(NNC(=S)Nc1ccccc1)c1ccco1` the entry was “inactive”.
Regarding `COCCn1c(=O)c(-c2ccccc2)nc2cncnc21`, the AC50 result is “inactive”.
On to `CN(C)c1ncc2nc(CCc3ccccc3)c(=O)n(-c3ccccc3)c2n1`, for which the half-maximal activity concentration (AC50) was 6.31 µM (active).
The same measure, in the same setting: with `COCC(=O)N1CCC[C@@]2(CCN(C(=O)Nc3ccccc3)C2)C1` the entry was “inactive”; with `O=S(=O)(Nc1nc(-c2sccc2Cl)cs1)c1cc(Cl)ccc1Cl`, 7.94 µM (active).
On the same count and under the same terms, the entry for `CC1CN(C(=O)c2cc3c(s2)CCC3)CC(C)O1` (stereo not given) is “inactive”; for `Cc1noc(C)c1-c1cc(N2CCN(C)CC2)ncn1` it is “inactive”; for `COc1ncc2nc(C)c(=O)n(CCC#N)c2n1` it is “inactive”.
The same measure, in the same setting: the figure for `c1ccc(Nc2ncncc2-c2ccoc2)cc1` is 2 µM (active).
`Cc1nc2cnc(N3CCNCC3)nc2n(Cc2cccs2)c1=O`: the half-maximal activity concentration (AC50) was 3.16 µM (active).
